Laboratory results taken from PubChem BioAssay (NCATS).
Values joined by “and” are separate entries in the source; they are usually repeats but may differ in a detail not shown here. Equal entries are not always repeated. Results filed as inconclusive are left out. Active and inactive are the calls of the source. Calls come from the whole dose curve; as a rule, active = well fitted curve in the direction sought with a large enough effect; inconclusive = small, poorly fitted or top-dose-only effect, or another doubt; inactive = no such curve, though single readings can be large; an effect the other way counts as inactive or inconclusive.

Tests used:
[1] = biological target: Cellular tumor antigen p53 (Homo sapiens) (UniProt P04637); test: Primary qHTS for small molecule compounds that upregulate eGFP-tagged delta133p53alpha (in N-terminal) cells. (AID 2060322); settings: NCI-H358 eGFP-delta133p53alpha fluorescence, 24 h; activation: active compounds read high; note: nearly all actives have a fitted effect of over 75% in size; note: potency is the fitted concentration of half-maximal effect;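 for activation: series mostly up to about 56 µM; 0% = DMSO vehicle and 100% = reference activator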
Sequence of Cellular tumor antigen p53 (Homo sapiens) (P04637 whole entry, looked up): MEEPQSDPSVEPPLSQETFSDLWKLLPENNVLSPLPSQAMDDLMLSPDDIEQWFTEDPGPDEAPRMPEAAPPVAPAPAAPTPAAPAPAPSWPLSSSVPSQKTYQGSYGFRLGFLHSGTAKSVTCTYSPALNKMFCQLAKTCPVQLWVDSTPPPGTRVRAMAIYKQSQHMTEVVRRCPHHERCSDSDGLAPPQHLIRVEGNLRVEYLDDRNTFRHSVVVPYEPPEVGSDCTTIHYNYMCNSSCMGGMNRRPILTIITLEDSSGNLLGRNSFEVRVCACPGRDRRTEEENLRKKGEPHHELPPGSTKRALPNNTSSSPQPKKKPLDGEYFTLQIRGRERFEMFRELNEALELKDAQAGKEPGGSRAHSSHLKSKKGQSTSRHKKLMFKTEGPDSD
Method in brief: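 NCI-H358 cells pre-induced 24 h with 10 ng/ml doxycycline to express N-terminal eGFP-delta133p53alpha, then dosed 24 h at 37C without doxycycline; fixed, Hoechst-stained, GFP intensity by laser scanning cytometry, normalized to DMSO (0%) and 57.5 uM 5-azacytidine (100%).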

[2] = biological target: Aldehyde dehydrogenase, mitochondrial (Homo sapiens) (UniProt P05091); test: qHTS for Inhibitors of the Aldehyde Dehydrogenase Family (ALDH2) Primary screen (AID 2061308);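 note: plate controls were vehicle for no effect and reference inhibitor for full effect; nearly all actives have a fitted effect of over 55% in size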
[3] = biological target: Retinaldehyde dehydrogenase 3 (Homo sapiens) (UniProt P47895); test: qHTS for Inhibitors of the Aldehyde Dehydrogenase Family (ALDH1A3) Primary screen (AID 2061315);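 note: plate controls were DMSO vehicle for no effect and reference inhibitor for full effect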
[4] = BET inhibitor-based combinations targeting novel dependencies in MECOM-rearranged (r) AML: SET-2 cell line (AID 2202231); settings: SET-2 AML cells viability, CellTiter-Glo luminescence, 48 h; viability: active compounds read low, concentration not given here; note: nearly all actives have a fitted effect of over 35% in size; note: potency is the fitted concentration of half-maximal effect;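 for viability: plate controls were DMSO treated cells for no effect and wells without cells for full effect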
Method in brief: (§1)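 Here, 11-point titrations of each agent were applied to 500 seeded cells and incubated 48 hr; CellTiter-Glo signal, scaled against DMSO and empty wells, was integrated as AUC, then Z-scored within the individual line.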

[5] = BET inhibitor-based combinations targeting novel dependencies in MECOM-rearranged (r) AML: OCI-AML3 cell line (AID 2202232); settings: Potency: OCI-AML3 viability; note: nearly all actives have a fitted effect of over 35% in size; note: potency is the fitted concentration of half-maximal effect
Method in brief: as §1

[6] = BET inhibitor-based combinations targeting novel dependencies in MECOM-rearranged (r) AML: MV-4-11 cell line (AID 2202233); note: nearly all actives have a fitted effect of over 45% in size; note: potency is the fitted concentration of half-maximal effect
Method in brief: (§2)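 Normalized to DMSO and empty-well controls, the luminescence data from CellTiter-Glo after 48 hr drug exposure were fitted across 11 concentrations. Reported metrics are area under the dose-response curve and its Z-transformed form.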

[7] = BET inhibitor-based combinations targeting novel dependencies in MECOM-rearranged (r) AML: HNT-34 cell line (AID 2202234); note: nearly all actives have a fitted effect of over 35% in size; note: potency is the fitted concentration of half-maximal effect
Method in brief: as §2

[8] = BET inhibitor-based combinations targeting novel dependencies in MECOM-rearranged (r) AML: UCSD-AML1 cell line (AID 2202235); note: nearly all actives have a fitted effect of over 40% in size; note: potency is the fitted concentration of half-maximal effect
Method in brief: as §2

[9] = BET inhibitor-based combinations targeting novel dependencies in MECOM-rearranged (r) AML: AML-191 cell line (AID 2202236; note: nearly all actives have a fitted effect of over 35% in size; note: potency is the fitted concentration of half-maximal effect)
Method in brief: as §1

[10] = BET inhibitor-based combinations targeting novel dependencies in MECOM-rearranged (r) AML: AML-194 cell line (AID 2202237; note: nearly all actives have a fitted effect of over 40% in size; note: potency is the fitted concentration of half-maximal effect)
Method in brief: as §1

CCOc1cc(C(=O)N2CCC(N3CCN(C)CC3)CC2)ccc1Nc1ncc2c(n1)N(C1CCCC1)c1ccccc1C(=O)N2C
inactive: Potency [2] | Potency [3]
active: Potency [1] 30.1 µM | Potency [4] 14.8 µM | Potency [5] 3.32 µM | Potency [6] 1.66 µM | Potency [7] 13.2 µM | Potency [8] 5.25 µM | Potency [9] 11.8 µM | Potency [10] 8.33 µM

C=CC(=O)Nc1cc(Nc2nccc(-c3cn(C)c4ccccc34)n2)c(OC)cc1N(C)CCN(C)C
active: Potency [1] 3.79 µM | Potency [4] 9.34 µM | Potency [5] 3.72 µM | Potency [6] 2.95 µM | Potency [7] 5.25 µM | Potency [8] 4.68 µM | Potency [9] 8.33 µM | Potency [10] 7.42 µM
inactive: Potency [2] | Potency [3]

CS(=O)(=O)c1ccc(C(=O)Nc2ccc(Cl)c(-c3ccccn3)c2)c(Cl)c1
inactive: activation [1] -14.7% and -1.91% | Potency [2] | Potency [3] | viability [4] 106% | Potency [5] | Potency [6] | Potency [7] | Potency [8] | Potency [9] | Potency [10]

C[C@@H](Oc1cc(-c2cnn(C3CCNCC3)c2)cnc1N)c1c(Cl)ccc(F)c1Cl
inactive: activation [1] -17.6% | Potency [2] | Potency [3]
active: Potency [4] 10.5 µM | Potency [5] 5.9 µM | Potency [6] 2.35 µM | Potency [7] 1.18 µM | Potency [8] 1.66 µM | Potency [9] 1.18 µM | Potency [10] 1.48 µM

CC(C)c1cnn2c(NCc3ccccc3)cc(N[C@@H](CO)[C@H](O)CO)nc12
active: Potency [1] 544 nM and 1.51 µM | Potency [4] 0.296 µM | Potency [5] 0.468 µM | Potency [6] 0.372 µM | Potency [7] 0.296 µM | Potency [8] 0.372 µM | Potency [9] 0.296 µM | Potency [10] 0.372 µM
inactive: Potency [2] | Potency [3]

CN1C(=O)N[C@@H](Cc2c[nH]c3c(Cl)cccc23)C1=O
inactive: activation [1] -25.9% | Potency [2] | Potency [3] | viability [4] 110% | Potency [5] | Potency [6] | Potency [7] | Potency [8] | Potency [9] | Potency [10]

C=C1C(=O)[C@@]23C(CC[C@@H]1[C@H]2O)[C@@]12CO[C@]3(O)[C@@H](O)[C@@H]1C(C)(C)CC[C@@H]2O (stereo not given in full)
active: Potency [1] 27.3 µM | Potency [4] 9.34 µM | Potency [5] 3.32 µM | Potency [6] 2.63 µM | Potency [7] 2.35 µM | Potency [8] 5.9 µM | Potency [9] 8.33 µM | Potency [10] 11.8 µM
inactive: Potency [2] | Potency [3]

C=CC(=O)Nc1cccc(Sc2nc(Nc3ccc(N4CCN(C)CC4)cc3)ncc2Cl)c1
active: Potency [1] 12 µM | Potency [4] 11.8 µM | Potency [5] 13.2 µM | Potency [6] 2.95 µM | Potency [7] 6.61 µM | Potency [8] 9.34 µM | Potency [9] 10.5 µM | Potency [10] 10.5 µM
inactive: Potency [2] | Potency [3]

CC(C)c1cc(C(C)C)c(CC(=O)NS(=O)(=O)Oc2c(C(C)C)cccc2C(C)C)c(C(C)C)c1
active: Potency [5] 10.5 µM | Potency [6] 5.25 µM | Potency [7] 7.42 µM | Potency [9] 8.33 µM
inactive: activation [1] 11.6% and 19% | Potency [2] | Potency [3] | viability [4] 106% | Potency [8] | Potency [10]

CCN1CCN(Cc2ccc(NC(=O)c3ccc(C)c(NC(=O)c4cncc(-c5cccs5)c4)c3)cc2C(F)(F)F)CC1
active: Potency [1] 26.9 µM | Potency [4] 5.9 µM | Potency [5] 4.17 µM | Potency [6] 0.118 µM | Potency [7] 0.0148 µM | Potency [8] 1.05 µM | Potency [9] 1.05 µM | Potency [10] 1.18 µM
inactive: Potency [2] | Potency [3]

Cn1cc(-c2ccc(S(=O)(=O)n3ccc(/C=C/C(=O)Nc4ccccc4N)c3)cc2)cn1
inactive: Potency [2] | Potency [3]
active: Potency [1] 19 µM | Potency [4] 1.86 µM | Potency [5] 1.18 µM | Potency [6] 1.18 µM | Potency [7] 1.05 µM | Potency [8] 1.18 µM | Potency [9] 0.833 µM | Potency [10] 1.05 µM

CC(C)c1c2cc(-c3ccnc(NC4CCC(NC5CCOCC5)CC4)n3)ccc2nn1C (stereo not given)
inactive: Potency [2] | Potency [3]
active: Potency [1] 0.478 µM | Potency [4] 0.296 µM | Potency [5] 0.209 µM | Potency [6] 0.0934 µM | Potency [7] 0.235 µM | Potency [8] 0.118 µM | Potency [9] 0.166 µM | Potency [10] 0.417 µM

N#Cc1ccc(C2CCCc3cncn32)cc1 (stereo not given)
inactive: activation [1] -5% | Potency [2] | Potency [3] | viability [4] 109% | Potency [5] | Potency [6] | Potency [7] | Potency [8] | Potency [9] | Potency [10]
